Ba/F3 V617F tox: reduced viability of JAK2V617F-dependent Ba/F3 cells, primary screen, JAK2V617F inhibitor project, cell-based, Ba/F3 EpoR-JAK2V617F, luminescence; inhibition, % at 5.6 µM; 220,000 tested, 1.1% active; ATP luminescence;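 active = inhibition above the campaign mean plus 3 SD over all tested compounds, cut at about 24% in these data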;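 also: cytokine-independent growth of Ba/F3 cells driven by EpoR plus mutant JAK2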
IEC-6 tox: cytotoxicity in IEC-6 intestinal epithelial cells, primary screen, cytotoxicity control for KLF5 inhibitor project, cell-based, luminescence; inhibition, % at 5 µM; 290,000 tested, 0.78% active; IEC-6 cytotoxicity, luminescence viability; in the data active = inhibition above about 22%
KLF5 inh: KLF5 expression inhibitors, primary screen, DLD-1 cells, luminescence. DLD-1 KLF5 promoter-luciferase reporter. AID 1700, 2009. 290,000 tested, 0.23% active. inhibition, % at 5 µM;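 active = inhibition above a per-plate limit of that plate's mean compound inhibition plus 3 SD, cut at about 60% in these data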;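 also: higher means less KLF5 promoter-driven luciferase light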
BaF3 tox: parental Ba/F3 cell viability inhibition, counter-screen for JAK2V617F inhibitor project, murine pro-B, CellTiter-Glo luminescence. CellTiter-Glo ATP luminescence. inhibition, % at 5.6 µM. 220,000 tested, 1.1% active;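 active = inhibition above a per-campaign cutoff, the mean inhibition of all tested compounds plus 3 SD, cut at about 27% in these data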
APP 5UTR inh: inhibitors of APP translation via 5'UTR reporter, primary screen, APP 5'UTR luciferase, SH-SY5Y cells | 190,000 tested, 0.82% active | SH-SY5Y APP 5'UTR-luciferase reporter, luminescence | inhibition, % at 2 µM;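 active = inhibition above a set limit, derived from the sample mean plus 3 SD, cut at about 45% in these data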
Each line names hits and unclear results; the compound was inactive in the other large screens. Only some compounds are listed: those with a hit (about 1.8% of all), similar ones and a draw of the others.

CCCOc1ccc(Br)cc1CSC(=N)N	Ba/F3 V617F tox 38, BaF3 tox 41
Fc1ccc(-n2cc(-c3ccccc3)c3c(N4CCOCC4)ncnc32)cc1	none
CCC(=O)c1cn(CC(=O)OC)c2ccccc12	APP 5UTR inh 68
COc1nc(N=C(N)N)nc2ccc(C)cc12	Ba/F3 V617F tox 55, BaF3 tox 56
Cc1ccnc(NC(=O)C2CC(=O)N(c3ccc4c(c3)OCCO4)C2)c1 (stereo unspecified)	none (no result: Ba/F3 V617F tox, BaF3 tox, APP 5UTR inh)
O=C(NCc1ccccc1)c1ccc(S(=O)(=O)N2CCCC2)cc1	APP 5UTR inh 51
Cc1nc(-c2ccccc2)sc1C(=O)NN	APP 5UTR inh 73
COc1ccc(/C=C/C(=O)NC(CCSC)C(=O)O)cc1 (stereo unspecified)	none
Nc1cc(F)ccc1N1CCCCCC1	Ba/F3 V617F tox 39, BaF3 tox 57
CCN(CC)S(=O)(=O)c1ccc(N/N=C/c2cc(OC)c(OC)cc2OC)nc1	none
CCCN(Cc1cc2ccc(C)cc2[nH]c1=O)C(=O)c1cccnc1	none
COc1cc(C)c(C(=O)CSc2nnc(CNC(=O)c3ccco3)n2C)cc1C	none (no result: Ba/F3 V617F tox, BaF3 tox, APP 5UTR inh)
CCCC(=O)NC(=S)Nc1cccc(-c2nc3ncccc3o2)c1	BaF3 tox 79
O=C(/C=C/c1ccccc1)Nc1ccc2c(c1)OCCO2	none
O=C(Cn1nc(CNc2ccc(Cl)cc2)[n+]2c1CCCCC2)c1ccc(Br)cc1	none
CCOC(=O)c1ccccc1OC(=O)CS(=O)c1ccccc1[N+](=O)[O-] (stereo unspecified)	none
COc1cc2c(cc1NC(=O)C(C)N1CCN(S(=O)(=O)c3ccccc3[N+](=O)[O-])CC1)oc1ccccc12 (stereo unspecified)	APP 5UTR inh 93
COc1ccc(-n2ccn(CC(=O)Nc3ccccc3OC)c(=O)c2=O)cc1	none (no result: Ba/F3 V617F tox, BaF3 tox, APP 5UTR inh)
Cc1ccc(N/C(N)=N/c2nc(CSc3nnc(C)s3)cc(=O)[nH]2)c(C)c1	APP 5UTR inh 93
Cc1cc(C(=O)NNC(=S)NC2CCCCC2)cs1	none (no result: Ba/F3 V617F tox, BaF3 tox, APP 5UTR inh)
CCn1c(=O)cc(OCC(=O)N2CCCCCC2)c2ccccc21	APP 5UTR inh 55.4
Cc1oc(-c2cccs2)nc1CN1CCC(CO)(CCOc2ccccc2)CC1	none
Fc1ccc2c(c1)C(c1ccncc1)=NNC(c1ccccc1)=N2	none
O=C(Nc1cccnc1Cl)c1ccc(S(=O)(=O)N2CCCCCC2)cc1	APP 5UTR inh 90
COc1cc(C(=O)NC2CCCc3ccccc32)cc(OC)c1OC (stereo unspecified)	none (no result: Ba/F3 V617F tox, BaF3 tox, APP 5UTR inh)
COc1ccc(/C=C2\CN(Cc3ccccc3)C/C(=C\c3ccc(OC)cc3OC)C2=O)c(OC)c1	none
COC(=O)c1ccc(C)c(NS(=O)(=O)c2ccc(C)c([N+](=O)[O-])c2)c1	none
Cc1nc(-c2cc(-c3nc(-c4ccc(C(F)(F)F)cc4)no3)no2)cs1	BaF3 tox 61.1 (no result: APP 5UTR inh)
Cc1ccc(S(=O)(=O)N2CCC(N3CCC(C)CC3)CC2)cc1	none (no result: Ba/F3 V617F tox, BaF3 tox, APP 5UTR inh)
Cc1onc(-c2c(F)cccc2Cl)c1C(=O)N(C)C1CCCCC1	none (no result: Ba/F3 V617F tox, BaF3 tox, APP 5UTR inh)
CCc1ccc(/C=N/NC(=O)c2cc(-c3ccncc3)nc3ccccc23)s1	APP 5UTR inh 91
CCc1ccc(-c2nc(C(N)=O)c3[nH]c(=O)n(-c4ccccc4OC)c3n2)cc1	APP 5UTR inh 94.6
CCn1c2ccccc2c2cc(/C=N/NC(=O)c3cccc(C)c3)ccc21	none
CC(C)Oc1ncnc2c1[nH]c1ccccc12	BaF3 tox 36 (no result: APP 5UTR inh)
O=C(NCc1ccccn1)C(=O)NCc1ccccn1	BaF3 tox 54
O=c1cc(CSc2nnc(-c3cccs3)n2Cc2ccccc2)nc2sc3ccccc3n12	Ba/F3 V617F tox 43.0, BaF3 tox 54.9
CC(=O)NCCOC(=O)c1nn(Cc2ccccc2)c(=O)c2ccccc12	none (no result: Ba/F3 V617F tox, BaF3 tox, APP 5UTR inh)
Fc1ccc(NC(=S)N2CCCN(c3ccc(C(F)(F)F)cn3)CC2)c(F)c1	Ba/F3 V617F tox 35, BaF3 tox 33 (no result: APP 5UTR inh)
Oc1ccc(C=Nc2ccc3ncccc3c2)c(O)c1	none

Screening results: PubChem BioAssay, several laboratories
